The target of test [1] is Aldehyde dehydrogenase, mitochondrial (Homo sapiens) (UniProt P05091). Kind of test: qHTS for Inhibitors of the Aldehyde Dehydrogenase Family (ALDH2) Primary screen (AID 2061308). Further: nearly all actives have a fitted effect of over 55% in size. A general note: In qHTS, concentration-response curves come from the screen itself.
Test [2] concerns the target Retinaldehyde dehydrogenase 3 (Homo sapiens) (UniProt P47895). Nature of the test: qHTS for Inhibitors of the Aldehyde Dehydrogenase Family (ALDH1A3) Primary screen (AID 2061315).

For 24 compounds, Potency results are on record in PubChem BioAssay (NCATS).

SMILES strings stand for the structures. Records with an inconclusive call do not appear. A call without a number means that no potency is given here. Activity calls are given as the source filed them. The call rests on the fitted dose curve; in most records, active means well fitted curve in the direction sought with a large enough effect; inconclusive means small, poorly fitted or top-dose-only effect, or another doubt; inactive means no such curve, though single readings can be large; an effect the other way counts as inactive or inconclusive.

Regarding `COC(=O)c1nc(Nc2cc(F)cc(F)c2)nc(NC2CCCC2)n1`, the Potency result in test [1] and in test [2] was “inactive” in each case.

For `O=C(Cc1ccc2ccccc2c1)Nc1nnc(-c2ccncc2)s1`, the Potency entry in test [1] and in test [2] was “inactive” each time.

`Cc1cc(-c2nnc3n2CCCCC3)c(C)n1-c1cccc(Cl)c1`: the Potency result in test [1] and in test [2] was “inactive” in each case.

Take `O=[S+]([O-])(Nc1ccc(C2CCNCC2)cc1)c1ccc(NCc2ccc(Cl)cc2O)cc1`: the Potency entry in test [1] and in test [2] was “inactive” in each case.

As to `Cc1cc(C)nc(NC(=S)N2CCN(c3ccc([N+](=O)[O-])c4cccnc34)CC2)c1`, the Potency entry in test [1] and in test [2] was “inactive” each time.

As for `CCN(CC)Cc1cccc(/C=C/c2nc3ccc(F)cc3c(=O)n2-c2ccccc2Cl)n1`, the Potency result in test [1] and in test [2] was “inactive” throughout.

As to `Cc1cccc(NC(=O)c2cnn3c(C)cc(C)nc23)c1`, the Potency result in test [1] and in test [2] was “inactive” each time.

On to `COc1cc(N2CCN(C(=S)Nc3cc(C)cc(C)n3)CC2)cc(C(F)(F)F)c1`, for which the Potency entry in test [1] and in test [2] was “inactive” in each case.

`O=C(Cn1ncccc1=O)NCCc1ccccc1`: the Potency entry in test [1] and in test [2] was “inactive” throughout.

Consider `CC(C)c1nc(Nc2nc3ccccc3o2)nc2c1CCCC2`, for which the Potency result in test [1] and in test [2] was “inactive” in each case.

As to `O=C(c1cc2sccc2n1Cc1ccccc1)N(CCc1ccc(O)c(O)c1)Cc1ccccc1`, the Potency result in test [1] and in test [2] was “inactive” each time.

For `FC(F)(F)c1cccc(N2CCN(C(=S)Nc3cc(C(F)(F)F)ccn3)CC2)c1`, the Potency entry in test [1] and in test [2] was “inactive” in each case.

For the compound `CC(C)(C)CNc1ncnc2ccc(-c3ccc(CO)o3)cc12`, the Potency entry in test [1] and in test [2] was “inactive” throughout.

`CN(C)c1ccccc1-c1csc(N2CCC(C(N)=O)CC2)n1`: the Potency entry in test [1] and in test [2] was “inactive” throughout.

Consider `Cc1cc(C)cc(N2CCN(C(=S)Nc3cc(C)cc(C)n3)CC2)c1`, for which the Potency entry in test [1] and in test [2] was “inactive” each time.

Consider `COC(=O)c1ccc(-c2c(NC(C)=O)sc3c2CCNC3)cc1`, for which the Potency entry in test [1] and in test [2] was “inactive” throughout.

For `Cc1ccc(NS(=O)(=O)c2ccc(F)cc2)cc1C`, the Potency result in test [1] and in test [2] was “inactive” throughout.

For `CCCn1c(C)nc2c(NCC3CCCN3CC)nc(C)nc21` (stereo not drawn), the Potency entry in test [1] and in test [2] was “inactive” in each case.

As for `Cc1nc(NCCO)c2nc(-c3ccccc3)n(CCCN(C)C)c2n1`, the Potency result in test [1] and in test [2] was “inactive” in each case.

In the case of `O=C1c2ccccc2C(=O)N1c1ccccc1O`, the Potency entry in test [1] and in test [2] was “inactive” in each case.

For `COc1cc(O)c(C(CC(=O)N2CCCCCC2)c2ccc3c(c2)OCO3)c(OC)c1` (stereo not drawn), the Potency result in test [1] and in test [2] was “inactive” throughout.

For the compound `Fc1cnc(-c2ccccc2C(F)F)nc1NCc1ccc(-c2cccnc2)cc1`, the Potency result in test [1] and in test [2] was “inactive” each time.

In the case of `O=C(Nc1ccc(Cl)c(Cl)c1)N1CCN(c2ccncc2)CC1`, the Potency result in test [1] and in test [2] was “inactive” in each case.

On to `CCCCNc1nc(C)nc2c1nc(-c1ccccc1)n2CCN(C)C`, for which the Potency result in test [1] and in test [2] was “inactive” in each case.
